# Screening results: PubChem BioAssay, several laboratories
# Ba/F3 V617F tox: reduce viability of Ba/F3 cells dependent on JAK2V617F | AID 1446 | inhibition, % at 5.6 µM | hit rate 1.1% among 220,000 | Ba/F3 EpoR-JAK2V617F viability, ATP luminescence;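 active means inhibition above the campaign mean plus 3 SD over all tested compounds, cut at about 24% in these data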;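 further: cytokine-independent growth of Ba/F3 cells driven by EpoR plus mutant JAK2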
# IEC-6 tox: kills IEC-6 intestinal cells in KLF5 counter-screen; inhibition, % at 5 µM; IEC-6 cytotoxicity, luminescence viability; AID 1825; hit rate 0.78% among 290,000; in the data active means inhibition above about 22%
# BaF3 parental: parental Ba/F3 viability inhibition as JAK2V617F counter-screen. AID 1486. inhibition, % at 5.6 µM. CellTiter-Glo ATP luminescence. hit rate 1.1% among 220,000;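 active means inhibition above a per-campaign cutoff, the mean inhibition of all tested compounds plus 3 SD, cut at about 27% in these data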
# APP 5UTR inh: APP translation inhibition | inhibition, % at 2 µM | hit rate 0.82% among 190,000 | SH-SY5Y APP 5'UTR-luciferase reporter, luminescence;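 active means inhibition above a set limit, derived from the sample mean plus 3 SD, cut at about 45% in these data; inconclusive means one replicate passes the limit while the other fails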
# KLF5 inhibitor: inhibitors of KLF5 expression | hit rate 0.23% among 290,000 | AID 1700 | DLD-1 KLF5 promoter-luciferase reporter, luminescence | inhibition, % at 5 µM;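 active means inhibition above a per-plate limit of that plate's mean compound inhibition plus 3 SD, cut at about 60% in these data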;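 further: higher means less KLF5 promoter-driven luciferase light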
# aSyn UTR inh: MLPCN primary screen, SNCA 5' untranslated region; alpha-synuclein 5'UTR reporter, inhibitor activity; inhibition, % (tested at 7.5 µM); hit rate 0.82% among 300,000; AID 1813; in the data active means inhibition above about 60%; inconclusive means no clear call, values can overlap the other calls;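 further: H4 neuroglioblastoma cells stably carrying SNCA 5'UTR luciferase fusion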
# A number is an active result; – = inactive; ? = inconclusive; · = not tested or not shown. Compounds with a hit are over-represented: about 2.2% of the library has one in this group of screens.
SMILES,Ba/F3 V617F tox,IEC-6 tox,BaF3 parental,APP 5UTR inh,KLF5 inhibitor,aSyn UTR inh
Cc1occc1C(=O)N/N=C/c1c(O)ccc2ccccc12,·,–,·,·,–,–
COCCCn1c(SCC(=O)Nc2ccccc2F)nnc1-c1ccoc1C,·,–,·,·,–,–
Cc1ccc(OCC(=O)c2cc(C)n(-c3ccccc3)c2C)c([N+](=O)[O-])n1,–,–,–,–,–,68
C=CCN(CC=C)C(=O)c1ccc(OC2CCN(C(C)=O)CC2)c(OC)c1,·,–,·,·,–,–
Cc1ccc(C(=O)Nc2cccc(C(F)(F)F)c2)cc1NC(=O)c1ccno1,·,·,·,·,·,94.9
C[n+]1cc(-c2ccccc2)n2c1CCCCC2,65,–,64,–,–,–
CC(=O)N(C)c1cccc([N+](=O)[O-])c1,–,–,–,87,–,–
O=C1CS/C(=N\c2ccccn2)N1C1CCCCC1,–,–,95.6,–,–,–
Cc1ccnc(NC(=O)CCC(=O)c2cccs2)c1,·,·,·,·,·,84
COc1ccc(C(=O)Nc2nc3ccccc3s2)cc1,·,–,·,·,–,67
CC(C)C1Oc2ccccc2N(CC(=O)NC2CCCCC2)C1=O (stereo not drawn),·,–,·,·,–,–
O=C1c2cccc3c([N+](=O)[O-])ccc(c23)C(=O)N1Cc1cccnc1,42,–,37,82,–,–
Cc1ccc(CSc2nnc(SCC(=O)N/N=C/C=C/c3ccccc3[N+](=O)[O-])s2)cc1,–,–,–,–,–,89.3
COc1cc(-c2nnc(NC(=O)CCS(=O)(=O)c3ccccc3)o2)cc(OC)c1OC,·,·,·,·,·,–
CN(C)S(=O)(=O)c1ccc(C(=O)Nc2nnc(-c3ccc4c(c3)CCCC4)o2)cc1,–,–,–,–,–,69.0
CCCc1cc(-c2nc(N)ncc2-c2ccc3c(c2)OCCCO3)c(O)cc1OC,–,–,–,–,–,61.7
CCOC(=O)CNc1nc(C(C)(C)C)nc2c1nnn2Cc1ccccc1,·,–,·,·,–,–
COc1cc(C2CC(c3cccs3)=NN2C(=O)CCl)ccc1OC(F)F (stereo not drawn),·,–,·,·,–,107.1
CCOc1cc(/C=N/N=C(N)N)ccc1OCc1ccc(Cl)cc1,–,–,–,–,–,–
CCN(CC)CCOC(=O)CCc1cccc2ccccc12,–,–,–,–,–,–
CCOC(=O)C1(CCCc2ccccc2)CCN(C(=O)C2CCCN(C(N)=O)C2)CC1 (stereo not drawn),–,–,–,–,–,–
COc1ccc(-c2nnc(NC(=O)c3ccc4c(c3)OCCO4)o2)cc1,·,–,·,·,–,105
COc1cc(C)c(C(=O)CC(=O)c2c(C)cc(OC)cc2C)c(C)c1,·,·,·,·,·,72
CCOC(=O)c1c(-c2ccccc2)oc2cc(CN(C)C)c(O)c(CN(C)C)c12,–,–,–,53,–,–
Cc1cc(NC(=S)NC(=O)c2ccccc2)ccc1-c1cc2ccccc2oc1=O,–,–,–,69,–,–
SMILES,Ba/F3 V617F tox,IEC-6 tox,BaF3 parental,APP 5UTR inh,KLF5 inhibitor,aSyn UTR inh
Cc1ccc(C)c(C(=O)COC(=O)c2cc([N+](=O)[O-])ccc2N2CCOCC2)c1,·,·,·,·,·,–
CSc1nc(-c2ccccc2)nc(NC(=O)C(C)C)c1C(C)=O,–,–,–,54,–,–
COc1ccc(C2=NNC(=O)CC2)cc1,–,–,–,–,–,–
CCOC(=O)c1cnn(-c2ccccc2)c1-n1cccc1C(=O)C(=O)Nc1ccc(F)cc1,–,–,–,–,–,–
CCCN1CCC(=NNc2ccc(S(=O)(=O)N3CCOCC3)cc2[N+](=O)[O-])CC1,–,–,–,88,–,64
CC(C)(C)c1ccc(C(=O)N/C(=C\c2ccco2)C(=O)Nc2ccccc2C(=O)O)cc1,·,–,·,·,–,–
CCC(C)C(NS(=O)(=O)c1ccc(C)cc1)C(=O)NCCCN1CCOCC1 (stereo not drawn),·,–,·,·,–,–
Cc1noc(C)c1COc1ccc(CC(=O)NCCc2ccccn2)cc1,·,–,·,·,–,–
Cc1csc(NC(=O)c2ccc(N3CCCC3=O)cc2)n1,–,–,–,–,–,101
CCOc1ccccc1-n1nnnc1SCC(=O)Nc1cc(C)on1,–,–,39,–,–,–
Cc1oc2ccc(OS(C)(=O)=O)cc2c1C(=O)OC(C)C,42,–,85,–,–,–
CSCC(C)N1CCC(N2CCC(C(=O)NCc3ccccn3)CC2)CC1 (stereo not drawn),·,–,·,·,–,–
CCOc1ccccc1CN1CCN(Cc2ccc(C)o2)C(CCO)C1 (stereo not drawn),–,–,79.6,–,–,–
Cc1ccc(C)c(-n2c(Cc3cccs3)n[nH]c2=S)c1,–,–,–,–,–,–
O=C(Cn1ncc(Cl)c(Cl)c1=O)c1ccc(Cl)cc1,–,–,–,81,–,–
CCn1ccnc1CN1CCCCC1C(=O)Nc1ccc(Oc2cccnc2)cc1 (stereo not drawn),·,–,·,·,–,–
COc1ccccc1NC(=O)NNC(=O)c1ccc2ccccc2c1O,·,–,·,·,–,–
Cc1ccc2[nH]c3c(N4CCc5ccccc5C4)ncnc3c2c1,44,–,49,–,–,–
CN1/C(=C\C=C(/C#N)C(=O)Nc2ccccc2F)C(C)(C)c2ccccc21,–,–,–,–,–,–
CCN(CC)c1ccc(/C=N/n2c(-c3ccccc3Br)n[nH]c2=S)cc1,–,–,–,·,–,77.5
Cc1ccc(C(=O)Nc2cc3ccccc3oc2=O)cc1,–,–,–,66,–,111
CCN1CCN(Cc2ccc(NC(=O)c3ccc(C)c(/C=C/c4cnc(Nc5cc(N6CCNCC6)nc(C)n5)cn4)c3)cc2C(F)(F)F)CC1,·,·,·,·,–,110
COc1cc2cc(/C=C/C(=O)c3ccco3)c(Cl)nc2cc1OC,–,–,–,50,–,–
CN1/C(=C\C(=O)COC(=O)Cn2nnc(-c3ccccc3)n2)C(C)(C)c2ccccc21,62.8,–,63.0,–,–,–
O=C(CSc1nc(=O)n(CCCN2CCOCC2)c2c1CCC2)Nc1cccc(F)c1,·,·,·,·,·,–
SMILES,Ba/F3 V617F tox,IEC-6 tox,BaF3 parental,APP 5UTR inh,KLF5 inhibitor,aSyn UTR inh
O=C(Nc1ccc(F)cc1F)c1cccc(C(=O)Nc2ccc(F)cc2F)n1,·,–,·,·,–,87
N#CCCN1CCN(C(=S)c2ccc(-c3ccc(Cl)cc3)o2)CC1,–,–,93.1,–,–,–
Cc1ccc(NC(=O)c2ccccc2Br)cc1S(=O)(=O)N(C)C,–,–,–,–,–,–
CCc1ccc(S(=O)(=O)/N=C2\C=C(Nc3cccc(C(=O)O)c3)C(=O)c3ccccc32)cc1,·,–,·,·,–,–
Cc1cc(C2=NNC(=NC3CC3)SC2)c(C)n1Cc1ccco1,–,–,–,47,–,·
N/C(=N\OC(=O)c1cccc2ccccc12)c1ccccn1,–,–,–,·,–,102
COc1ccccc1NC(=O)CSc1nnc(C2CCCCC2)n1C,–,–,–,–,–,–
COc1ccc(NS(=O)(=O)c2cc3c4c(c2)CCN4C(=O)CC3)cc1OC,·,·,·,·,·,–
CC(NC(=O)C1CCN(c2nnc(N3CCCC3=O)s2)CC1)c1ccccc1 (stereo not drawn),·,–,·,·,–,–
